Reference: PubChem BioAssay AID602229 (The Scripps Research Institute Molecular Screening Center, 2012)
Hit rate of the full screen: of about 360,000 compounds, about 1,300 (0.36%) were called active. The sample as a whole holds a higher share of actives than the screen did. Values without a mark were called inactive.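 Rule for the calls: active = inhibition above the mean of all tested compounds plus 3 SD (cut at about 70% in these data); inactive = the rest.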

Target: Photoreceptor-specific nuclear receptor (Homo sapiens) (UniProt Q9Y5X4)
Sequence (Q9Y5X4 whole entry, looked up, the tested form may be a part): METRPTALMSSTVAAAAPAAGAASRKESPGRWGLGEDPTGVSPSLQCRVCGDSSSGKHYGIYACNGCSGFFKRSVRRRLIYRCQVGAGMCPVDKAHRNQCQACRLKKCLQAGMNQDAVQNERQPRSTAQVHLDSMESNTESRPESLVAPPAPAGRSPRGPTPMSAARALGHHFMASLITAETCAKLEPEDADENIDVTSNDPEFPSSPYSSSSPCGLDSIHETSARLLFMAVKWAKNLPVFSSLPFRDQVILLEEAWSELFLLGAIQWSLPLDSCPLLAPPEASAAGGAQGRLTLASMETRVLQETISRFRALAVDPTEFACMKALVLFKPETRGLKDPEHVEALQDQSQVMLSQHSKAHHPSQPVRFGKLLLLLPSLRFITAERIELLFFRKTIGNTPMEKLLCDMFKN
Assay: NCOR release from NR2E3 in cells – cell-based, luminescence, CHO-S, Gal4-NCOR/VP16-NR2E3, primary screen (AID 602229);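 note: 0% = DMSO with NR2E3 transfected cells and 100% = cells lacking NR2E3 construct; higher means lower luciferase signal from less NR2E3 corepressor binding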
Settings: CHO-S Gal4-NCOR/VP16-NR2E3 two-hybrid, luciferase; at 3.98 µM; hits give high values

Row | Structure (SMILES) | inhibition
1 | COC(=O)C1=C(c2ccc(F)cc2OCc2ccccc2)C[C@@H]2CC[C@H]1N2C(=O)NCc1ccc(C(C)(C)C)cc1 | 8.82%
2 | CC(C)CN1Cc2cc(N3CCCCC3)ccc2-n2nncc2C1 | 3.03%
3 | CCC(C)(O)C(=O)OC1C(=O)OC2CC3C(C)=CC(=O)C(O)C3(C)C3C4(O)OCC23C1C(C)C4O (stereo not given) | 99% (active)
4 | Cc1nn(-c2ccccc2)c(C)c1NC(=O)COC(=O)Cc1ccccc1 | 8.66%
5 | CN(C)P(=S)(Nc1ccccc1)C(Cl)(Cl)Cl (stereo not given) | 5.18%
6 | COC(=O)N(c1ccc(OC)cc1)P1(=S)OCCC(C)O1 (stereo not given) | -15.4%
7 | Nc1ccc(Cc2ccc(N)c(Cl)c2)cc1Cl | -10.5%
8 | CCCCCCCCCCCCn1ccc(=N)cc1 | 94% (active)
9 | CNC(=O)N(C)c1nnc(C(C)(C)C)s1 | -10.2%
10 | CC(=O)OC1C2(CC3N4C(=O)C5(CO)SSC4(CC31O)C(=O)N5C)OC(C)C(C)(C)C2=O (stereo not given) | 99.4% (active)
11 | COc1cccc(-c2nc3ccc(N4CCN(C)CC4)cc3[nH]2)c1 | -20.1%
12 | CCC(=O)OC(Cc1ccccc1)(c1ccccc1)C(C)CN(C)C (stereo not given) | -18.8%
13 | COc1ccc(Br)cc1CNCCc1cccc(Cl)c1 | 24.3%
14 | CC(=NCC1CCCO1)c1c(O)n(-c2ccccc2)c(=O)[nH]c1=O (stereo not given) | 0.24%
15 | Cn1c(O)c(C(=Nc2ccc(F)cc2)c2ccccc2)c(=O)n(C)c1=O | -24.4%
